The text below walks through data of PubChem BioAssay (NCI).

Each structure is given as a SMILES string. The panel holds about 83,000 compounds, 20% with a hit somewhere; the sample as a whole holds those more often.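 Growth was measured after 48 h exposure to one concentration of compound in 96-well plates. Values under 10 count as active.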 Activity calls are given as the source filed them.

The first test deals with SN12C renal. Put plainly: NCI-60 one-dose screen, 48 h (100 = growth as untreated, 0 = no growth, -100 = all killed). To be noted: 10 µM unless noted.
Regarding `CC/C(=C(/c1ccc(Cl)cc1)c1ccc(OCCN2CCCC2)cc1)c1ccc(OC)cc1`, the growth was 79.5% (inactive).

Take `Nc1ncnc2c1N=C(c1ccc(Cl)cc1)CC(c1ccc3c(c1)OCO3)N2` (stereo not given): the growth is 97.2% (inactive).

With `N=C(N)c1ccc(-c2ccc(-c3ccc(F)cc3)o2)o1`, the growth is 37.4% (inactive).

For `CCCCC(=O)c1ccco1`, the growth was 87.9% (inactive).

For the compound `C/C(=C(/c1ccc(Cl)cc1)c1ccc(OCCN2CCCC2)cc1)c1ccc(Cl)cc1`, the growth is 85.5% (inactive).

Take `COC(=O)c1c2c(c[n+]([O-])c1C)C(=O)C(NCc1ccccc1)=CC2=O`: the growth is -78.9% (active).

For the compound `Fc1ccc(-c2nn(-c3ccccc3)cc2-c2nc3ccccc3o2)cc1`, the growth was 60.1% (inactive).

As to `COc1ccc2c3c([nH]c2c1)C(=O)c1nc(C)ccc1C3=O`, the growth is 38.4% (inactive).

Regarding `CCN(C(=O)N1CCN(c2cc3c(cc2F)c(=O)c(C(=O)O)cn3C2CC2)CC1)c1nc(-c2ccc(Cl)cc2)cs1`, the growth is 3.28% (active).

In the case of `CCCNC(=O)Oc1ccc(/C(=C(/C)Cc2ccc(OC)cc2)c2ccc(OCCCN(C)C)cc2)cc1`, the growth was 84% (inactive).

On to `CC(=O)OCc1nc(C#N)c(N(C)C)o1`, for which the growth is 97.7% (inactive).

With `Cn1ccnc1C(=O)C(=O)Nc1ccc(CC(=O)Nc2ccccc2)cc1`, the growth was 103% (inactive).

Regarding `O=C(CN1C(=O)CCC1=O)Nc1ncc(Cc2ccc(F)cc2)s1`, the growth is 98.8% (inactive).

For `CNc1nc(S(=O)c2ccc(C#N)cc2)nc2ccccc12` (stereo not given), the growth is 68.9% (inactive).

As to `Cn1c(-c2ccc(Br)cc2)c(O)c(=O)c2c(F)cccc21`, the growth is 68.8% (inactive).

Turning to `CCN(CC)CCCN1C(=O)c2c(c(C)c3c(oc4cc(O)ccc43)c2C)C1=O`, the growth is -75% (active).

Consider `Cn1ccc2c3c(ccc21)CC3=O`, for which the growth was 106% (inactive).

As for `O=C1N[C@@H]2NC(=[N+]3CCOCC3)N[C@@H]2N1`, the growth was 97.8% (inactive).

Take `CCCCCOc1ccc(C(=O)/C(Br)=C/C(=O)O)cc1`: the growth was 102% (inactive).

Take `O=C(/C=C/c1ccccc1)c1cccc(OCCCOc2cccc(C(=O)/C=C/c3ccccc3)c2)c1`: the growth is 94.2% (inactive).

For `O=C(Cc1ccccc1)Nc1nc(O)c(/C=C2\C(=O)C=Cc3ccccc32)s1`, the growth was 101% (inactive).

`Nc1c(C(=O)Nc2ccncc2)sc2nc3c(cc12)CCCCCC3`: the growth was 86.4% (inactive).

As for `COc1ccc(C(=O)Nc2cccc(C3CC(=O)c4c(cc(OC)c(OC)c4OC)O3)c2)cc1` (stereo not given), the growth was 31.2% (inactive).

For `O=C(c1cc2ccccc2o1)c1nn(-c2ccccc2)/c(=N/N=Cc2cn(-c3ccccc3)nc2-c2cc3ccccc3oc2=O)s1`, the growth was 113% (inactive).

As to `CCCCCCCCCCCCCCCCCCOc1ccccc1CC(=O)NCC[N+]1(C)CCCC1`, the growth is 29.8% (inactive).

For the compound `O=C(CSc1nc(-c2ccccc2)[nH]c1S(=O)(=O)c1ccccc1)NC1CC1`, the growth is 96.5% (inactive).

For the compound `CC(C)N1CCN(Cc2ccc3c(NNC(=O)c4ccccc4)nc4cc(F)ccc4n23)CC1`, the growth is 17.3% (inactive).

As for `O=S(=O)(NCCCNc1nccc(-c2c(-c3ccc(F)c(O)c3)nc3occn23)n1)c1ccccc1`, the growth was 79.1% (inactive).

For the compound `COc1cc(-c2csc(NC(=O)c3cc(-n4cnc(C)c4)cc(C(F)(F)F)c3)n2)cc(OC)c1OC`, the growth was 44.1% (inactive).

`COc1cc2c(c(OC)c1OC)CCC(c1cccc(C(=O)Nc3cccc(Br)c3)c1)O2` (stereo not given): the growth is 55.9% (inactive).

For `Cc1nn(-c2ccccc2)c(Oc2ccccn2)c1-c1nc2ccccc2s1`, the growth was 100% (inactive).

On to `CSc1nnc(-c2cnn3c2NC(c2ccccc2)C3)n1-c1ccc(C(F)(F)F)cc1` (stereo not given), for which the growth is 78.5% (inactive).

In the case of `Cc1ccc(-c2cc(-c3ccc(Cl)cc3)nc(NC(=O)c3cccnc3)n2)cc1`, the growth is 103% (inactive).

`CC1=C(C(=O)OC(C)C)C(c2ccc3c(c2)OCO3)NC(=S)N1` (stereo not given): the growth was 105% (inactive).

`CCOC(=O)c1c2c(n3ccc(C)cc13)C(=O)c1ccccc1C2=O`: the growth is 95.8% (inactive).

As for `O=S(=O)(NCCNc1cc(-c2c(-c3cccc(O)c3)nc3sccn23)ccn1)c1ccc(C(F)(F)F)cc1`, the growth is 35.6% (inactive).

For the compound `Cc1nc2ncnc(Cl)c2[nH]1`, the growth was 99.7% (inactive).

Turning to `N#Cc1nn(-c2cc(=O)[nH]c3ccc(Cl)cc23)c(N)c1C#N`, the growth was 104% (inactive).

In the case of `C#COc1cccc(Nc2ncnc3ncc(NC(=O)CCl)cc23)c1`, the growth was 3.98% [6.25 µM] (active).

With `COC(=O)[C@]1(C)CCC[C@]2(C)[C@H]3C[C@H]4C(C(C)C)=C[C@]3(CC[C@H]21)[C@H]1[C@@H]4[C@@H](OCCC#N)CC[C@@H]1OCCC#N`, the growth was 2.29% (active).

For another test, the system named is UO-31 renal. Described as above. As to conditions: 10 µM unless noted.
On to `CC/C(=C(/c1ccc(Cl)cc1)c1ccc(OCCN2CCCC2)cc1)c1ccc(OC)cc1`, for which the growth was 59.5% (inactive).

`Nc1ncnc2c1N=C(c1ccc(Cl)cc1)CC(c1ccc3c(c1)OCO3)N2` (stereo not given): the growth is 80.5% (inactive).

For the compound `N=C(N)c1ccc(-c2ccc(-c3ccc(F)cc3)o2)o1`, the growth is 15.5% (inactive).

With `CCCCC(=O)c1ccco1`, the growth is 79.1% (inactive).

Take `C/C(=C(/c1ccc(Cl)cc1)c1ccc(OCCN2CCCC2)cc1)c1ccc(Cl)cc1`: the growth was 65.7% (inactive).

Regarding `COC(=O)c1c2c(c[n+]([O-])c1C)C(=O)C(NCc1ccccc1)=CC2=O`, the growth is -14.8% (active).

In the case of `Fc1ccc(-c2nn(-c3ccccc3)cc2-c2nc3ccccc3o2)cc1`, the growth was 60.6% (inactive).

`COc1ccc2c3c([nH]c2c1)C(=O)c1nc(C)ccc1C3=O`: the growth is 39.6% (inactive).

For `CCN(C(=O)N1CCN(c2cc3c(cc2F)c(=O)c(C(=O)O)cn3C2CC2)CC1)c1nc(-c2ccc(Cl)cc2)cs1`, the growth is 5.03% (active).

Consider `CCCNC(=O)Oc1ccc(/C(=C(/C)Cc2ccc(OC)cc2)c2ccc(OCCCN(C)C)cc2)cc1`, for which the growth was 60.6% (inactive).

In the case of `CC(=O)OCc1nc(C#N)c(N(C)C)o1`, the growth is 89.9% (inactive).

In the case of `Cn1ccnc1C(=O)C(=O)Nc1ccc(CC(=O)Nc2ccccc2)cc1`, the growth is 85.7% (inactive).

`O=C(CN1C(=O)CCC1=O)Nc1ncc(Cc2ccc(F)cc2)s1`: the growth is 76% (inactive).

Regarding `CNc1nc(S(=O)c2ccc(C#N)cc2)nc2ccccc12` (stereo not given), the growth is 60.2% (inactive).

On to `Cn1c(-c2ccc(Br)cc2)c(O)c(=O)c2c(F)cccc21`, for which the growth is 26.3% (inactive).

For `CCN(CC)CCCN1C(=O)c2c(c(C)c3c(oc4cc(O)ccc43)c2C)C1=O`, the growth is 90.8% (inactive).

On to `Cn1ccc2c3c(ccc21)CC3=O`, for which the growth was 107% (inactive).

`O=C1N[C@@H]2NC(=[N+]3CCOCC3)N[C@@H]2N1`: the growth is 87.3% (inactive).

`CCCCCOc1ccc(C(=O)/C(Br)=C/C(=O)O)cc1`: the growth is 98.6% (inactive).

As to `O=C(/C=C/c1ccccc1)c1cccc(OCCCOc2cccc(C(=O)/C=C/c3ccccc3)c2)c1`, the growth is 74.2% (inactive).

Consider `O=C(Cc1ccccc1)Nc1nc(O)c(/C=C2\C(=O)C=Cc3ccccc32)s1`, for which the growth was 78.2% (inactive).

On to `Nc1c(C(=O)Nc2ccncc2)sc2nc3c(cc12)CCCCCC3`, for which the growth was 78.4% (inactive).

In the case of `COc1ccc(C(=O)Nc2cccc(C3CC(=O)c4c(cc(OC)c(OC)c4OC)O3)c2)cc1` (stereo not given), the growth was 33.7% (inactive).

`O=C(c1cc2ccccc2o1)c1nn(-c2ccccc2)/c(=N/N=Cc2cn(-c3ccccc3)nc2-c2cc3ccccc3oc2=O)s1`: the growth is 68.5% (inactive).

With `CCCCCCCCCCCCCCCCCCOc1ccccc1CC(=O)NCC[N+]1(C)CCCC1`, the growth was 85.1% (inactive).

In the case of `O=C(CSc1nc(-c2ccccc2)[nH]c1S(=O)(=O)c1ccccc1)NC1CC1`, the growth is 89.2% (inactive).

On to `CC(C)N1CCN(Cc2ccc3c(NNC(=O)c4ccccc4)nc4cc(F)ccc4n23)CC1`, for which the growth is 8.43% (active).

With `O=S(=O)(NCCCNc1nccc(-c2c(-c3ccc(F)c(O)c3)nc3occn23)n1)c1ccccc1`, the growth is 75% (inactive).

Regarding `COc1cc(-c2csc(NC(=O)c3cc(-n4cnc(C)c4)cc(C(F)(F)F)c3)n2)cc(OC)c1OC`, the growth is 29.8% (inactive).

Turning to `COc1cc2c(c(OC)c1OC)CCC(c1cccc(C(=O)Nc3cccc(Br)c3)c1)O2` (stereo not given), the growth is 54.7% (inactive).

Take `Cc1nn(-c2ccccc2)c(Oc2ccccn2)c1-c1nc2ccccc2s1`: the growth is 88.2% (inactive).

On to `CSc1nnc(-c2cnn3c2NC(c2ccccc2)C3)n1-c1ccc(C(F)(F)F)cc1` (stereo not given), for which the growth is 53.7% (inactive).

`Cc1ccc(-c2cc(-c3ccc(Cl)cc3)nc(NC(=O)c3cccnc3)n2)cc1`: the growth is 79% (inactive).

For the compound `CC1=C(C(=O)OC(C)C)C(c2ccc3c(c2)OCO3)NC(=S)N1` (stereo not given), the growth is 84.5% (inactive).

Regarding `CCOC(=O)c1c2c(n3ccc(C)cc13)C(=O)c1ccccc1C2=O`, the growth is 60.6% (inactive).

Regarding `O=S(=O)(NCCNc1cc(-c2c(-c3cccc(O)c3)nc3sccn23)ccn1)c1ccc(C(F)(F)F)cc1`, the growth is -71.8% (active).

Consider `Cc1nc2ncnc(Cl)c2[nH]1`, for which the growth is 88.3% (inactive).

Turning to `N#Cc1nn(-c2cc(=O)[nH]c3ccc(Cl)cc23)c(N)c1C#N`, the growth is 75.8% (inactive).

As for `C#COc1cccc(Nc2ncnc3ncc(NC(=O)CCl)cc23)c1`, the growth was -68.1% [6.25 µM] (active).

Consider `COC(=O)[C@]1(C)CCC[C@]2(C)[C@H]3C[C@H]4C(C(C)C)=C[C@]3(CC[C@H]21)[C@H]1[C@@H]4[C@@H](OCCC#N)CC[C@@H]1OCCC#N`, for which the growth was 32.6% (inactive).
